According to PubChem BioAssay (NCI):
Where “and” joins values, the source holds several entries; their conditions need not be identical. Equal entries are not always repeated. Compounds without any hit were thinned out: in the full panel of roughly 83,000, 20% have a hit.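 Compound tested at a single concentration for 48 hours in 96-well plates; a percent growth value below 10 was scored as active.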 Unmarked numbers belong to inactive results. Calls of active or inactive are those of the source.

Assays:
Experiment in all cases: NCI-60 one-dose screen, 48 h (100 = growth as untreated, 0 = no growth, -100 = all killed)
Details in all cases: 10 µM unless noted
SR leukemia = tested on: SR leukemia
RPMI-8226 leukemia = tested on: RPMI-8226 leukemia
OVCAR-8 ovarian = tested on: OVCAR-8 ovarian
OVCAR-5 ovarian = tested on: OVCAR-5 ovarian
OVCAR-4 ovarian = tested on: OVCAR-4 ovarian
SK-OV-3 ovarian = tested on: SK-OV-3 ovarian
OVCAR-3 ovarian = tested on: OVCAR-3 ovarian
HS 578T breast = tested on: HS 578T breast
NCI/ADR-RES ovarian = tested on: NCI/ADR-RES ovarian
T-47D breast = tested on: T-47D breast
BT-549 breast = tested on: BT-549 breast
MDA-MB-435 melanoma = tested on: MDA-MB-435 melanoma
MCF7 breast = tested on: MCF7 breast
HCC-2998 colon = tested on: HCC-2998 colon
KM12 colon = tested on: KM12 colon
SW-620 colon = tested on: SW-620 colon
HCT-116 colon = tested on: HCT-116 colon
IGROV1 ovarian = tested on: IGROV1 ovarian

SMILES | growth (SR leukemia) | growth (RPMI-8226 leukemia) | growth (OVCAR-8 ovarian) | growth (OVCAR-5 ovarian) | growth (OVCAR-4 ovarian) | growth (SK-OV-3 ovarian) | growth (OVCAR-3 ovarian) | growth (HS 578T breast) | growth (NCI/ADR-RES ovarian) | growth (T-47D breast) | growth (BT-549 breast) | growth (MDA-MB-435 melanoma) | growth (MCF7 breast) | growth (HCC-2998 colon) | growth (KM12 colon) | growth (SW-620 colon) | growth (HCT-116 colon) | growth (IGROV1 ovarian)
Oc1ccc(O)c(-c2ccccc2)c1 | 4.96% (active) | 42% | 62.9% | 102% | 53.8% | 83.3% | 20.5% | 76.5% | 50.6% | 47.1% | 55.3% | 81.8% | 39.5% | 65.6% | 40.8% | – | – | –
Cc1c(O)nc(N)[nH]c1=O | 125% | 100% | 101% | 106% | 118% | 112% | 121% | 101% | 102% | 114% | 116% | 103% | 99% | 92.8% | 106% | 102% | 103% | –
NC(=O)Cc1nc(O)cc(=O)[nH]1 | 93.5% | 85.2% | 93.8% | 109% | 113% | 89.7% | 109% | 91.9% | 115% | 88.5% | 109% | 106% | 95.5% | 100% | 106% | 104% | 110% | –
CCCC(=O)OCC(COC(=O)CCC)OC(=O)CCC | 105% | 98.1% | 101% | 102% | 97.6% | 103% | 105% | 98.6% | 100% | – | 106% | 106% | 93.9% | 95.3% | 103% | 95.6% | 98.8% | 105%
N=C(N)N1CCc2ccccc2C1 | 75.1% and 93.9% | 74.5% and 80.8% | 89.9% and 103% | 88.4% | 95.4% and 117% | 101% and 107% | 104% and 101% | 85.9% and 98.4% | 92.9% and 114% | – | 84.4% and 103% | 96% and 95.6% | 106% and 104% | 83.2% and 99.2% | 92.6% and 94% | – | 94.7% and 102% | 102%
Nc1nc(-c2ccccn2)cc(-c2cc(-c3ccccn3)nc(N)n2)n1 | 92% | 111% | 106% | 109% | 105% | 119% | 110% | 127% | 107% | – | 117% | 119% | 92.2% | 104% | 107% | 133% | 111% | 108%
CC1(C)OC(=O)C(=Cc2ccc(C#N)cc2)C(=O)O1 | 93.5% and 89% | 101% and 103% | 94.5% and 97.8% | 107% and 113% | 115% and 98.3% | 104% and 106% | 111% and 105% | 99.3% and 104% | 106% and 110% | – | – | 108% and 105% | 104% and 95.6% | 112% and 105% | 105% and 115% | 100% and 104% | 96.5% and 108% | 107% and 105%
O=C(O)c1cccc(Br)c1 | 90.2% and 100% | 103% and 104% | 108% and 100% | 100% and 98.7% | 99.5% and 105% | 104% and 106% | 100% and 105% | 124% and 101% | 98.1% and 106% | – | 104% | 114% and 107% | 98.7% and 98.2% | 122% and 103% | 101% and 106% | 112% and 104% | 99.7% and 97.6% | 105% and 104%
O=[N+]([O-])c1ccc(N2CCN=N2)cc1 | 78.6% | 92.7% | 88% | 87.7% | 95.9% | 89.6% | 99.8% | 101% | 100% | – | 85.3% | 77.5% | 87.5% | 107% | 77.3% | 81.8% | 81.7% | 96.1%
CC1=CC(=O)c2cccc(NC3=NCCO3)c21 | 91.6% | 91.6% | 102% | 95.2% | 95.1% | 103% | 106% | 103% | 97.5% | 90.3% | 101% | 98.4% | 98.6% | 104% | 97.7% | 95.2% | 97.9% | –
CCCC(=O)Oc1ccc2ccccc2c1 | 110% | 94.4% | 94.6% | 117% | 105% | 91.8% | 113% | 92.7% | 102% | 92.2% | – | 106% | 101% | 97.9% | 113% | 92.1% | 101% | –
CCN(C)c1ccccc1 | 93.3% | 104% | 98.2% | 115% | 109% | 89.6% | 108% | 96.2% | 97.3% | – | 84.2% | 104% | 90.7% | 107% | 109% | – | 106% | 113%
CCCCNC(=O)c1ccccc1C | 85.3% | 99.7% | 107% | 94.4% | 104% | 97.3% | 105% | 104% | 99.3% | – | 94.1% | 97.9% | 89.8% | 88.3% | 101% | – | 90.2% | 96.2%
CNc1ccc(O)cc1 | 126% | 102% and 87.4% | 96.7% and 106% | 114% and 107% | 94.5% and 106% | 105% and 108% | 113% and 114% | 115% and 142% | 114% and 102% | 108% and 101% | 107% and 103% | 107% and 101% | 94.9% and 110% | 124% and 105% | 112% and 91.3% | 103% and 89.9% | 108% and 97.3% | –
CCN(CC)C(CC(=O)c1ccccc1)C(=O)c1ccccc1 (configuration not stated) | 29% | 86.5% | 96.6% | 113% | 93.3% | 114% | 92.5% | 113% | 101% | 77.8% | 102% | 99.2% | 53.2% | 108% | 109% | -7.93% (active) | – | –
